USP10 inh = inhibitors of human USP10 deubiquitinase | purified USP10, Ub-rhodamine fluorescence, 60 min | inhibition, % at 20 µM | 47,000 tested, 1.1% active | Ubiquitin carboxyl-terminal hydrolase 10 (Homo sapiens), Q14694
OTUD3 block = inhibitors of human OTUD3 deubiquitinase. OTU domain-containing protein 3 (Homo sapiens), Q5T2D3. purified OTUD3, Ub-rhodamine fluorescence, 2 h. inhibition, % at 25 µM. 47,000 tested, 0.7% active
UCHL1 block = inhibitors of human UCHL1 deubiquitinase | Ubiquitin carboxyl-terminal hydrolase isozyme L1 (Homo sapiens), P09936 | purified UCHL1, Ub-rhodamine cleavage fluorescence | inhibition, % at 20 µM | 47,000 tested, 0.2% active | AID 1645859, 2021
USP8 inh = inhibitors of human USP8 deubiquitinase. Ubiquitin carboxyl-terminal hydrolase 8 (Homo sapiens), P40818. purified USP8, Ub-rhodamine cleavage fluorescence, 30 min. inhibition, % at 20 µM. 47,000 tested, 4.2% active. AID 1645853, 2021
Target sequence (P40818 whole entry, looked up): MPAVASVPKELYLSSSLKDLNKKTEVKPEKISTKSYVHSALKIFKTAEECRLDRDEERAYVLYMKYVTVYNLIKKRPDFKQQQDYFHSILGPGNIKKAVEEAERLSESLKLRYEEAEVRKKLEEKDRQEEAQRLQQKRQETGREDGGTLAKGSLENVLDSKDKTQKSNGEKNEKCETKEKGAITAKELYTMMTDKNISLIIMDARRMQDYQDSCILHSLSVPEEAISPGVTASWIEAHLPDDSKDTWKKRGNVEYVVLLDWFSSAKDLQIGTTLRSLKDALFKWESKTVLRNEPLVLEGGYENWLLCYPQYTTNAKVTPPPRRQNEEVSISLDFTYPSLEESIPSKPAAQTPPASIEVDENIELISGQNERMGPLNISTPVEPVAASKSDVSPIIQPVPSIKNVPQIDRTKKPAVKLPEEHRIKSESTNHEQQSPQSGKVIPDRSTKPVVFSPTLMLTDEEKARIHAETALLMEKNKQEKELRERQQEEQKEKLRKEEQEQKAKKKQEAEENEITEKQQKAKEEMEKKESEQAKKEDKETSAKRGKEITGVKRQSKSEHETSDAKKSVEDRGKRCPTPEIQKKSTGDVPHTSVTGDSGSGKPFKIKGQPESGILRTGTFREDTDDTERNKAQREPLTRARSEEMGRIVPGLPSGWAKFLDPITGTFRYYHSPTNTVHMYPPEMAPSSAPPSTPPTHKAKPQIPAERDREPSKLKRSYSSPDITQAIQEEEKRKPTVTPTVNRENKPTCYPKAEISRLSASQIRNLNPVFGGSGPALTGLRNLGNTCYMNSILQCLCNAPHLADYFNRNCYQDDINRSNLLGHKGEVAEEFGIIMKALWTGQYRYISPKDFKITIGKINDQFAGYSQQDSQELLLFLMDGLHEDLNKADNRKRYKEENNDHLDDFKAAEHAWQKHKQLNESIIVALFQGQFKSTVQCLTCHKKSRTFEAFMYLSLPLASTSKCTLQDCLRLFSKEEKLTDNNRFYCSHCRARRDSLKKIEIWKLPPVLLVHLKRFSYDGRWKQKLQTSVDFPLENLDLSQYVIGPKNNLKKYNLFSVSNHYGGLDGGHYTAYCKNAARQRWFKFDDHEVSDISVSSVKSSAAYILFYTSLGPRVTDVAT
USP7 block = inhibitors of human USP7 deubiquitinase | purified USP7, Ub-rhodamine cleavage fluorescence | Ubiquitin carboxyl-terminal hydrolase 7 (Homo sapiens), Q93009 | AID 1645854, 2021 | 47,000 tested, 0.3% active | inhibition, % at 20 µM
Starred values were filed as active, the others as inactive; . = no result shown. Compounds with a hit are over-represented: about 5% of the library has one in this group of screens. Cut-off read from the data, not from the text of the source: active = inhibition above about 30%; inactive = the rest.

SMILES	USP10 inh	OTUD3 block	UCHL1 block	USP8 inh	USP7 block
CCOC(=O)c1cccc(NC(=O)Cc2nc(-c3ccc(OC)cc3)no2)c1	2	0	-2	9	4
Cc1nn2c(C)c(C(=O)NCc3ccc4c(c3)OCO4)cnc2c1-c1ccccc1	2	-10	-2	11	-2
Cc1cc(=O)n(C)c2c(O)c3c(cc12)c(C)cc(=O)n3C	25	57*	30*	50*	-105
FC(F)(F)c1ccc(Nc2nnnc3ccccc23)cc1	47*	0	29	64*	60*
O=C(Oc1coc(CSc2ncccn2)cc1=O)c1c(F)cccc1F	6	19	4	46*	0
O=C(Nc1ccccc1)c1sccc1Oc1ccc([N+](=O)[O-])c(C(F)(F)F)c1	8	-4	5	44*	-4
Cc1cccc(C)c1NC(=O)Cn1c(=O)n(CCCCC(=O)NCc2ccc3c(c2)OCO3)c(=O)c2ccccc21	54*	18	4	69*	17
Cc1nn(C)cc1S(=O)(=O)Nc1cnn(Cc2cccc3ccccc23)c1	2	0	4	86*	0
COc1ccc(C(CNC(=O)c2cc(-c3ccc(Cl)cc3)on2)N2CCOCC2)cc1 (stereo not drawn)	25	13	-1	40*	8
CCS(=O)(=O)N1Cc2ccccc2CC1C(=O)Nc1nc2ccccc2s1 (stereo not drawn)	14	-21	10	32*	20
Cc1nc2ccc(NC(=O)COc3ccccc3[N+](=O)[O-])cc2s1	10	-2	-3	44*	6
COc1ccc(Cc2nnc(Nc3cccc(C)c3)[nH]c2=O)cc1OC	2	-6	-2	-10	1
O=C(Nc1ccc(S(=O)(=O)Nc2cc(Cl)cc(Cl)c2)cc1)c1c(F)cccc1Cl	34*	9	4	-11	12
O=c1ccn(-c2ccccc2)nc1-c1nc(-c2ccc(Br)cc2)no1	0	14	4	62*	5
COC(=O)C1=CC(OC)=C(Cl)C(=O)C12OC(=O)c1c(O)cc(C)cc1O2 (stereo not drawn)	2	-12	33*	-4	-92
Cc1cccc(NC(=O)CSCC(=O)Nc2cccc3ccccc23)c1	6	-5	1	0	-10
Cc1cc(S(=O)(=O)N2CCC(C3(C)NC(=O)NC3=O)CC2)ccc1F (stereo not drawn)	15	13	2	53*	8
COc1ccc(N(C(=O)CCCC(=O)Nc2ccccn2)C(C(=O)NC2CCCCC2)c2ccc(Cl)cc2)cc1 (stereo not drawn)	1	13	2	27	4
COCCn1c(SCC(=O)Nc2ccc(OC)cc2)nnc1-c1c[nH]c2ccccc12	0	3	0	4	-1
COC(=O)c1ccc(C(=O)Nc2ccc3c(c2)NC(=O)C(C)O3)cc1 (stereo not drawn)	-1	-1	-2	-1	-1
O=C(CC1CCCCC1)N1CCCC(c2nn(CCOc3ccccc3)c3nccnc23)C1 (stereo not drawn)	7	27	7	20	-42
O=C(Nc1cc(F)c2nc(N3CCOCC3)ccc2c1)c1ccc(Br)o1	-8	-5	4	86*	-9
CCc1ccc2c(CC(=O)N3CCC(C(N)=O)CC3)coc2c1	-4	-1	-3	-1	1
c1ccc(-n2cc(-c3noc(-c4cccnc4)n3)nn2)cc1	0	8	1	20	0
COC(=O)c1ccc(NC(=O)/C=C/c2ccc(F)cc2)cc1	44*	14	8	96*	.
SMILES	USP10 inh	OTUD3 block	UCHL1 block	USP8 inh	USP7 block
O=C(CCCC(=O)c1ccccc1)Nc1ccc(F)cc1Cl	7	10	3	35*	-4
CCOc1ccc(CC(=O)Nc2ccc(-c3cn4cccnc4n3)cc2)cc1	14	-6	22	40*	-24
O=C(COc1ccc(N2CC(C(=O)NCc3ccc4c(c3)OCO4)CC2=O)cc1)Nc1ccc(F)cc1 (stereo not drawn)	49*	4	3	53*	23
COc1cccc(C(=O)Nc2ccccc2-c2nc(-c3ccncc3)no2)c1	1	18	4	25	10
Cc1cc(N2CCCCC2)nc2ccc(NC(=O)c3ccco3)cc12	-10	-29	-25	58*	-35
CC(=O)N1CCCn2c(nc3ccccc32)C1Cc1ccccc1 (stereo not drawn)	2	2	1	-9	4
CC(O)CN1CC(O)=C(c2nc(-c3ccccc3)cs2)C1=N (stereo not drawn)	-2	-3	2	3	1
COC(=O)c1ccc(CNC(=O)c2ccc(Oc3ccccc3)cc2)cc1	12	12	3	34*	2
Cc1ccc(CC(=O)Nc2c(C)nc3scc(C)n3c2=O)cc1	2	-3	-2	0	6
O=C(NCc1ccc(Br)cc1)c1cc(-c2cccnc2)n[nH]1	21	10	3	90*	29
COc1ccc(-n2ccc(=O)c(-c3nc(-c4ccccc4C)no3)n2)cc1	5	12	3	34*	15
COc1ccc(OC)c(C(C(=O)NC2CCCCC2)N(C(=O)c2ccc3c(c2)OCCO3)c2ccc(C)cc2)c1 (stereo not drawn)	8	11	11	33*	8
Cc1cc(C)c2sc(N(CCCn3ccnc3)C(=O)Cc3ccccc3)nc2c1	5	35*	5	-39	10
Cc1cccc(C)c1OCCN1C(=O)C2CN(C(N)=O)CCN2C1=O (stereo not drawn)	0	11	3	1	0
COc1ccc(-c2cc(-c3nnc(COC(=O)c4cccc([N+](=O)[O-])c4C)o3)c3ccccc3n2)cc1OC	-8	-15	-2	68*	-3
NS(=O)(=O)c1cccc(NC(=O)COc2ccc3c(c2)CCC3)c1	-2	8	1	2	-25
O=C(C[n+]1cc(-c2ccccc2)n2c1CCC2)c1cccc([N+](=O)[O-])c1	3	15	2	-116	4
CNC(=O)[C@@]12CCC3(CCN(C(=O)Cc4cccc(OC)c4)CC3)[C@@H]1CN(C)C2	-2	0	-3	-32	0
O=c1ccc(-c2noc(-c3ccc4cc[nH]c4c3)n2)c[nH]1	-3	-20	-16	51*	-19
O=C(CNc1nc(Nc2ccccc2)nc(Nc2ccccc2)n1)Nc1ccccc1F	10	9	9	7	8
O=C(Nc1cc(Cl)ccc1NCc1ccccc1)c1cc(=O)[nH]c2ccccc12	-3	-15	-2	44*	0

Screening data deposited in PubChem BioAssay by Buhrlage Lab, Dana-Farber Cancer Institute and Novartis Institutes for BioMedical Research (Cambridge, Mass).
